Results from PubChem BioAssay AID1159580 (chemical genetic matrix, 2015).
Values joined by “and” are separate entries in the source; they are usually repeats but may differ in a detail not shown here. Equal values may be shown once. The whole screen tested about 5,500 compounds, of which about 2,000 (36%) were called active. Not shown: some 18% with an inconclusive outcome. No stated cut-off is given here; in the data, active means normalized growth mostly below about 0.91 (no sharp cut-off); inconclusive means no clear call, values can overlap the other calls; inactive means mostly above about 0.92. Some of the results follow.

Assay: chemical genetic growth profiling, strain panel (AID 1159580);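 further: tested at 20 µM; growth read once vehicle control cultures reached saturation at 30 °C; 1 = growth at the plate median or of vehicle wells; lower values mean less growth of the strain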
Details: S. cerevisiae deletion strains, growth OD

Measured: normalized growth

CCC(C)C(=O)O[C@H]1[C@H](O)C2C(CN3CC(C)CCC3[C@@]2(C)O)C2C[C@]34O[C@]5(O)C(OC(=O)C(C)(O)CC)CC[C@@]3(C)C5C(OC(C)=O)[C@@H](OC(C)=O)C4[C@@]21O (stereo partly specified)
inactive: locus YAL013W, strain DEP1, active compounds read low 1.01 | locus YAL021C, strain ccr4, active compounds read low 1.01 | locus YAL026C, strain drs2, active compounds read low 1.02 | locus YAL030W, strain snc1, active compounds read low 1.01 | locus YBL061C, strain skt5, active compounds read low 1.01 | locus YBR009C, strain hhf1, active compounds read low 1.02 | locus YBR021W, strain FUR4, active compounds read low 1.01 | locus YBR023C, strain chs3, active compounds read low 1.03 | locus YBR171W, strain sec66, active compounds read low 1.03 | locus YBR229C, strain ROT2, active compounds read low 0.999 | locus YBR231C, strain swc5, active compounds read low 1.01 | locus YBR279W, strain paf1, active compounds read low 1.02 | locus YCL011C, strain gbp2, active compounds read low 1.02 | locus YCL016C, strain dcc1, active compounds read low 1.03 | locus YCL029C, strain bik1, active compounds read low 0.988 | locus YCL069W, strain vba3, active compounds read low 1.02 | locus YCR088W, strain abp1, active compounds read low 1.02 | locus YDL005C, strain med2, active compounds read low 1.03 | locus YDL035C, strain GPR1, active compounds read low 1.02 | locus YDL040C, strain nat1, active compounds read low 1.02 | locus YDL074C, strain BRE1, active compounds read low 1.02 | locus YDL101C, strain DUN1, active compounds read low 1.02 | locus YDL134C, strain PPH21, active compounds read low 1.01 | locus YDL185W, strain tfp1, active compounds read low 0.995 | locus YDL192W, strain arf1, active compounds read low 0.99 | locus YDR001C, strain nth1, active compounds read low 1.01 | locus YDR069C, strain doa4, active compounds read low 1.02 | locus YDR101C, strain arx1, active compounds read low 0.991 | locus YDR137W, strain rgp1, active compounds read low 1.04 | locus YDR150W, strain NUM1, active compounds read low 1.02 | locus YDR159W, strain sac3, active compounds read low 1.04 | locus YDR162C, strain NBP2, active compounds read low 1.02 | locus YDR195W, strain ref2 1.01 | locus YDR297W, strain sur2, active compounds read low 1.01 | locus YDR318W, strain mcm21, active compounds read low 0.984 | locus YDR334W, strain swr1, active compounds read low 1.02 | locus YDR335W, strain msn5, active compounds read low 1.05 | locus YDR388W, active compounds read low 0.989 | locus YDR392W, strain spt3, active compounds read low 1.04 | locus YDR502C, strain sam2, active compounds read low 0.989 | locus YEL003W, strain gim4, active compounds read low 1.02 | locus YEL037C, strain rad23, active compounds read low 1.03 | locus YEL061C, strain CIN8 (second series), active compounds read low 1.02 | locus YEL061C, strain CIN8, active compounds read low 1.01 | locus YER015W, strain faa2, active compounds read low 1.02 | locus YER016W, strain bim1, active compounds read low 1.03 | locus YER110C, active compounds read low 0.982 | locus YER111C, strain swi4, active compounds read low 1.02 | locus YER155C, strain BEM2 (second series), active compounds read low 1.03 | locus YER155C, strain BEM2, active compounds read low 1 | locus YER167W, strain BCK2, active compounds read low 1.02 | locus YFR010W, strain ubp6, active compounds read low 1.01 | locus YGL078C, strain dbp3, active compounds read low 0.986 | locus YGL086W, strain mad1, active compounds read low 1 | locus YGL167C, strain pmr1, active compounds read low 1.01 | locus YGL173C, strain kem1, active compounds read low 1.03 | locus YGL227W, strain vid30, active compounds read low 1.03 | locus YGL240W, strain doc1, active compounds read low 1.01 | locus YGL248W, strain PDE1, active compounds read low 1.01 | locus YGL253W, strain hxk2, active compounds read low 1.04 | locus YGR078C, strain PAC10, active compounds read low 1.02 | locus YGR135W, strain pre9, active compounds read low 0.983 | locus YGR229C, strain SMI1, active compounds read low 1 | locus YGR252W, strain gcn5, active compounds read low 0.965 | locus YHR013C, strain ard1, active compounds read low 1.05 | locus YHR027C, strain rpn1, active compounds read low 1.03 | locus YHR030C, strain SLT2, active compounds read low 1.01 and 1.05 | locus YHR079C, strain IRE1 (second series), active compounds read low 0.993 | locus YHR079C, strain IRE1, active compounds read low 1.01 | locus YHR094C, strain hxt1, active compounds read low 0.99 | locus YHR129C, strain ARP1, active compounds read low 1.01 | locus YHR142W, strain chs7, active compounds read low 1.04 | locus YHR200W, strain rpn10, active compounds read low 1 | locus YIL066C, strain RNR3, active compounds read low 1.01 | locus YIL073C, strain SPO22, active compounds read low 1.02 | locus YIL125W, strain kgd1, active compounds read low 0.995 | locus YIR030C, strain dcg1, active compounds read low 0.993 | locus YJL092W, strain hpr5, active compounds read low 1.02 | locus YJL095W, strain BCK1 (second series), active compounds read low 1.03 | locus YJL095W, strain BCK1, active compounds read low 1.01 and 0.996 | locus YJL115W, strain asf1, active compounds read low 1.03 | locus YJL129C, strain trk1, active compounds read low 1.04 | locus YJL134W, strain LCB3, active compounds read low 1.01 | locus YJL154C, strain vps35, active compounds read low 1.02 | locus YJL164C, strain tpk1, active compounds read low 1.01 | locus YJL166W, strain qcr8, active compounds read low 1.01 | locus YJL168C, strain set2, active compounds read low 0.996 | locus YJL187C, strain SWE1 (second series), active compounds read low 1.01 | locus YJR043C, strain POL32, active compounds read low 0.995 | locus YJR066W, strain TOR1, active compounds read low 0.976 | locus YJR075W, strain HOC1, active compounds read low 1
